This passage reports growth inhibition results from PubChem BioAssay (NCI).

This is part of a sample that, as a whole, favours compounds with a hit. Of some 79,000 tested, about 15% had one in any assay. Values without a mark were called inactive. The source made the active and inactive calls. Rule as the data show it: active = growth inhibition above about 70%; inactive = the rest.

Test [1] can be described thus: NCI Yeast Anticancer Drug Screen. Data for the rad50 strain (AID 155).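 Also: 0% = growth of vehicle-only cultures of the same strain.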 Particulars: S. cerevisiae rad50 strain growth inhibition, hits give high values. A digest of the protocol: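 Relative growth inhibition (compound vs vehicle) was measured in yeast with a defined repair-gene alteration.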
Test [2] can be described thus: NCI Yeast Anticancer Drug Screen. Data for the mec2-1 strain (AID 157). Conditions: S. cerevisiae mec2-1 strain, hits give high values. A digest of the protocol: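 Readout is yeast growth inhibition, normalised to vehicle-treated controls, in the mec2-1 strain exposed to compound.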
Test [3] in a line: NCI Yeast Anticancer Drug Screen. Data for the sgs1 mgt1 strain (AID 161).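 Also: 0% = growth of cultures given vehicle only.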 Conditions: S. cerevisiae sgs1 mgt1 strain, hits give high values. A digest of the protocol: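 Compounds are added to genetically altered yeast, and growth is compared with cultures given vehicle alone to give percent inhibition.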
Test [4] can be described thus: NCI Yeast Anticancer Drug Screen. Data for the cln2 rad14 strain (AID 165).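 Also: 0% = growth equal to vehicle treated cultures.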 Conditions: S. cerevisiae cln2 rad14 strain, hits give high values. A digest of the protocol:
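Relative to vehicle controls, growth inhibition of compound-treated cln2 rad14 yeast was recorded.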

Test [5] in a line: NCI Yeast Anticancer Drug Screen. Data for the bub3 strain (AID 167). Particulars: S. cerevisiae bub3 mutant strain, hits give high values. A digest of the protocol: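 Screening used yeast with an engineered genetic alteration affecting cell cycle control. Compound-exposed cultures were compared with vehicle cultures, and reduced growth was taken as inhibition.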
Test [6] is described as follows: NCI Yeast Anticancer Drug Screen. Data for the mlh1 rad18 strain (AID 175). Particulars: S. cerevisiae mlh1 rad18 strain growth inhibition, hits give high values. A digest of the protocol: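 Test agents were incubated with a yeast strain of defined genotype (DNA damage repair defect). Inhibition of growth was derived by comparison with vehicle-exposed cultures.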

The mark [7] stands for this setting: at 5.0 µM (retest, dose inferred, filed as 0.5).
The mark [8] stands for this setting: at 50.0 µM (retest, dose inferred, filed as 5.0).

For `CC(=O)/C(=C\c1c(Cl)cccc1Cl)C(=O)CCN(C)C`, the growth inhibition is 18% in test [1] (setting [7]); 99% (active) in test [1] (setting [8]); 75.8% (active) in test [1] (at 50.0 µM); 17% in test [2] (setting [7]); 99% (active) in test [2] (setting [8]); 70.5% (active) in test [2] (at 50.0 µM). For the same compound, the growth inhibition in test [3] (setting [7]) was 8%; in test [3] (setting [8]) it was 99% (active); in test [3] (at 50.0 µM), 81.6% (active); in test [4] (setting [7]) it was 25%; in test [4] (setting [8]) it was 99% (active); in test [4] (at 50.0 µM), 41.2%. Moreover, the growth inhibition in test [5] (setting [7]) was 27%; in test [5] (setting [8]) it was 99% (active); in test [5] (at 50.0 µM) it was 65.8%; in test [6] (setting [7]), 16%; in test [6] (setting [8]) it was 99% (active); in test [6] (at 50.0 µM), 67.9%.

For `O=C(O)C(=O)Cc1ccccc1[N+](=O)[O-]`, the growth inhibition in test [1] (setting [7]) is -3%; in test [1] (setting [8]), 36%; in test [1] (at 50.0 µM), 75.4% (active); in test [2] (setting [7]) it was 1%; in test [2] (setting [8]) it was 1%; in test [2] (at 50.0 µM) it was 4.9%. Further, the growth inhibition is -3% in test [3] (setting [7]); 28% in test [3] (setting [8]); 68.3% in test [3] (at 50.0 µM); 1% in test [4] (setting [7]); 3% in test [4] (setting [8]); -18.6% in test [4] (at 50.0 µM). Besides, the growth inhibition in test [5] (setting [7]) is -10%; in test [5] (setting [8]), 10%; in test [5] (at 50.0 µM), 20.5%; in test [6] (setting [7]) it was -2%; in test [6] (setting [8]), 24%; in test [6] (at 50.0 µM) it was 68.2%.

On to `CCN(CC)CCOc1ccc(/C(C#N)=C/c2ccc3ccccc3c2)cc1`, for which the growth inhibition in test [1] (setting [7]) was 38%; in test [1] (setting [8]) it was 99% (active); in test [1] (at 50.0 µM) it was 99.5% (active); in test [2] (setting [7]) it was 30%; in test [2] (setting [8]), 99% (active); in test [2] (at 50.0 µM), 99.5% (active). In addition, the growth inhibition is 73% (active) in test [3] (setting [7]); 100% (active) in test [3] (setting [8]); 99.2% (active) in test [3] (at 50.0 µM); 28% in test [4] (setting [7]); 99% (active) in test [4] (setting [8]); 99.5% (active) in test [4] (at 50.0 µM). The growth inhibition in test [5] (setting [7]) is 53%; in test [5] (setting [8]), 99% (active); in test [5] (at 50.0 µM) it was 99.4% (active); in test [6] (setting [7]) it was 35%; in test [6] (setting [8]) it was 99% (active); in test [6] (at 50.0 µM) it was 99.2% (active).

For `CNCC(O)c1cccc(O)c1` (stereo not given), the growth inhibition in test [1] (setting [7]) is 7%; in test [1] (setting [8]), 11%; in test [1] (at 50.0 µM), 74.9% (active); in test [2] (setting [7]), 2%; in test [2] (setting [8]), -9%; in test [2] (at 50.0 µM), 14.8%. The growth inhibition was 2% in test [3] (setting [7]); -7% in test [3] (setting [8]); 45% in test [3] (at 50.0 µM); 8% in test [4] (setting [7]); -12% in test [4] (setting [8]); 19% in test [4] (at 50.0 µM). Also, the growth inhibition in test [5] (setting [7]) is 0%; in test [5] (setting [8]), -18%; in test [5] (at 50.0 µM), 21.2%; in test [6] (setting [7]), 1%; in test [6] (setting [8]) it was -5%; in test [6] (at 50.0 µM) it was 31%.

Consider `N#CSCN1C(=O)C2CC=CCC2C1=O` (stereo not given), for which the growth inhibition in test [1] (setting [7]) is 14%; in test [1] (setting [8]), 93% (active); in test [1] (at 50.0 µM), 93% (active); in test [2] (setting [7]), 2%; in test [2] (setting [8]) it was 95% (active); in test [2] (at 50.0 µM) it was 97.1% (active). In addition, the growth inhibition in test [3] (setting [7]) was 8%; in test [3] (setting [8]) it was 94% (active); in test [3] (at 50.0 µM) it was 49.5%; in test [4] (setting [7]) it was 9%; in test [4] (setting [8]), 94% (active); in test [4] (at 50.0 µM), 49.5%. Also, the growth inhibition is 6% in test [5] (setting [7]); 95% (active) in test [5] (setting [8]); 95.5% (active) in test [5] (at 50.0 µM); 11% in test [6] (setting [7]); 96% (active) in test [6] (setting [8]); 50.4% in test [6] (at 50.0 µM).

In the case of `Cc1cc2ccc(N)nc2[nH]c1=O`, the growth inhibition was -7% in test [1] (setting [7]); -4% in test [1] (setting [8]); 25.6% in test [1] (at 50.0 µM); -2% in test [2] (setting [7]); -3% in test [2] (setting [8]); 27.2% in test [2] (at 50.0 µM). Moreover, the growth inhibition is -4% in test [3] (setting [7]); 0% in test [3] (setting [8]); 10.3% in test [3] (at 50.0 µM); -3% in test [4] (setting [7]); -1% in test [4] (setting [8]); 85.4% (active) in test [4] (at 50.0 µM). Further, the growth inhibition in test [5] (setting [7]) is 1%; in test [5] (setting [8]), 5%; in test [5] (at 50.0 µM), 12.7%; in test [6] (setting [7]) it was -2%; in test [6] (setting [8]) it was 1%; in test [6] (at 50.0 µM) it was 24.8%.

For the compound `O=c1[nH]c2ccc([N+](=O)[O-])c(Cl)c2c2ccccc12`, the growth inhibition was 74% (active) in test [1] (setting [7]); 97% (active) in test [1] (setting [8]); 9.1% in test [1] (at 50.0 µM); 21% in test [2] (setting [7]); 98% (active) in test [2] (setting [8]); 12.3% in test [2] (at 50.0 µM). Also, the growth inhibition was 38% in test [3] (setting [7]); 98% (active) in test [3] (setting [8]); 9% in test [3] (at 50.0 µM); 9% in test [4] (setting [7]); 95% (active) in test [4] (setting [8]); -46.8% in test [4] (at 50.0 µM). Besides, the growth inhibition in test [5] (setting [7]) is 19%; in test [5] (setting [8]), 97% (active); in test [5] (at 50.0 µM), 1.05%; in test [6] (setting [7]) it was 70% (active); in test [6] (setting [8]) it was 96% (active); in test [6] (at 50.0 µM) it was 39.9%.

On to `C1CCC2[N-]CC3CCCCC3[N-]CC3CCCCC3[N-]CC3CCCCC3[N-]CC2C1.[Cl][Fe]([Cl])([Cl])[Cl].[Fe+6]` (stereo not given), for which the growth inhibition in test [1] (setting [7]) is 41%; in test [1] (setting [8]) it was 97% (active); in test [1] (at 50.0 µM), 96.3% (active); in test [2] (setting [7]) it was 10%; in test [2] (setting [8]) it was 98% (active); in test [2] (at 50.0 µM), 98.5% (active). The growth inhibition in test [3] (setting [7]) is 25%; in test [3] (setting [8]), 98% (active); in test [3] (at 50.0 µM) it was 98.5% (active); in test [4] (setting [7]), 0%; in test [4] (setting [8]), 96% (active); in test [4] (at 50.0 µM) it was 96.8% (active). The growth inhibition was -3% in test [5] (setting [7]); 97% (active) in test [5] (setting [8]); 97.5% (active) in test [5] (at 50.0 µM); 26% in test [6] (setting [7]); 98% (active) in test [6] (setting [8]); 97.7% (active) in test [6] (at 50.0 µM).

Consider `N#CC(C(=O)C(=O)NC1C2CC3CC(C2)CC1C3)c1c(Cl)cccc1Cl` (stereo not given), for which the growth inhibition in test [1] (setting [7]) is 1%; in test [1] (setting [8]), 7%; in test [1] (at 50.0 µM) it was 31.7%; in test [2] (setting [7]), -4%; in test [2] (setting [8]), -32%; in test [2] (at 50.0 µM), 19.8%. In addition, the growth inhibition in test [3] (setting [7]) was -1%; in test [3] (setting [8]) it was 3%; in test [3] (at 50.0 µM), 21.2%; in test [4] (setting [7]), 3%; in test [4] (setting [8]) it was 5%; in test [4] (at 50.0 µM), 28.6%. In addition, the growth inhibition in test [5] (setting [7]) is -1%; in test [5] (setting [8]) it was 5%; in test [5] (at 50.0 µM), 0.45%; in test [6] (setting [7]), -1%; in test [6] (setting [8]), 5%; in test [6] (at 50.0 µM) it was 30.6%.

With `COc1ccc(C(C)(C)c2cc3c(cc2OCCO)OCO3)cc1`, the growth inhibition in test [1] (setting [7]) is -1%; in test [1] (setting [8]), 82% (active); in test [1] (at 50.0 µM) it was 89.8% (active); in test [2] (setting [7]) it was 1%; in test [2] (setting [8]) it was 90% (active); in test [2] (at 50.0 µM), 92.2% (active). In addition, the growth inhibition in test [3] (setting [7]) was 4%; in test [3] (setting [8]), 92% (active); in test [3] (at 50.0 µM), 97% (active); in test [4] (setting [7]), 0%; in test [4] (setting [8]), 70% (active); in test [4] (at 50.0 µM), 60.1%. Besides, the growth inhibition in test [5] (setting [7]) was 13%; in test [5] (setting [8]), 90% (active); in test [5] (at 50.0 µM), 90.2% (active); in test [6] (setting [7]), 1%; in test [6] (setting [8]), 94% (active); in test [6] (at 50.0 µM), 93.3% (active).
